SMILES strings stand for the structures. Values joined by “and” are separate entries in the source; they are usually repeats but may differ in a detail not shown here. Identical values can stand only once. In all, about 110,000 compounds were measured (“z-score”: median about -0.1, highest 2% from about 2 on). This is one part of a sample in which the highest values are shown more often than they occur. Active and inactive are the calls of the source.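 How the source made its calls: active means z-score in the third read window above 3 or below -3; inactive means the rest.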

Chain of Metabotropic glutamate receptor 8 (Rattus norvegicus) (P70579 whole entry, looked up): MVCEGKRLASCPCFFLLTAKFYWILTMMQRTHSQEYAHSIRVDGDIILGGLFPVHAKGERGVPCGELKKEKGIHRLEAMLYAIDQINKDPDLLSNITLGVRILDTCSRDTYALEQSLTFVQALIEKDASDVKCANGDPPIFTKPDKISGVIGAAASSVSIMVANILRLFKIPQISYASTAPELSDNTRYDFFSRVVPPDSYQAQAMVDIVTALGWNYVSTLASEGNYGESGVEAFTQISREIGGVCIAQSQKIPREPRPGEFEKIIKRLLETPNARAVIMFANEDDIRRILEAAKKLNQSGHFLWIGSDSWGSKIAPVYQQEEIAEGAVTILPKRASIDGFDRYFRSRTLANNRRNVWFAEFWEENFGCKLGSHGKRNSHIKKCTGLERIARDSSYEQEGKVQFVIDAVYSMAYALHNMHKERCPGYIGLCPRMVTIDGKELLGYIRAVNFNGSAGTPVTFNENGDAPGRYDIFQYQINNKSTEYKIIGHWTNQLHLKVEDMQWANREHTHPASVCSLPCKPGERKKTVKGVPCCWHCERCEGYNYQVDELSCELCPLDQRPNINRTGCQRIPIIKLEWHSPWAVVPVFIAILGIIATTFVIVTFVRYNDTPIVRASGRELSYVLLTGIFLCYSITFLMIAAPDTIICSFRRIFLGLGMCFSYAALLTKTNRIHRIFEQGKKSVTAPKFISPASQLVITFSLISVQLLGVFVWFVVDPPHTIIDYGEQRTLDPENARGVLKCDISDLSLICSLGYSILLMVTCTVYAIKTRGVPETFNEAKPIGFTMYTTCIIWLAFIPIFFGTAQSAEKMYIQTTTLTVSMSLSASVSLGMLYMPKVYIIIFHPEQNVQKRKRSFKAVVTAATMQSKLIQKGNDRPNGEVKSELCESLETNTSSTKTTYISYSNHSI

The assay addresses Metabotropic glutamate receptor 8 (Rattus norvegicus) (UniProt P70579). Put plainly: rat mGluR8 modulators via GIRK flux, primary screen, cell-based, thallium flux, HTS (AID 488969). Particulars: HEK293 rat mGluR8, GIRK (G protein-gated inwardly rectifying potassium channel) thallium flux, FluoZin2; at 10 µM; stronger effect = higher value; submaximal glutamate (EC20) added with thallium.
In turn, `CC(Sc1ccccc1)C(=O)Nc1ccc(S(=O)(=O)N2CCOCC2)cc1` (stereo unspecified) yielded a z-score of 0.0953.

Regarding `O=C(NNS(=O)(=O)c1ccccc1F)c1cccc(S(=O)(=O)N2CCOCC2)c1`, the z-score is 10.4 (active).

As for `Cc1cccc(-n2ncc3c(NCCCO)ncnc32)c1`, the z-score is 0.607.

On to `CCOC(=O)C(CCCOc1cccc(CC)c1)C(=O)OCC`, for which the z-score stood at 0.094.

As to `COc1ccc(S(=O)(=O)CCC(=O)NCCc2cccc(C)c2)cc1`, the z-score is 0.00176.

Take `CCOC(=O)c1cc2nc(-c3ccco3)cc(C(F)(F)F)n2n1`: the z-score was -1.72.

`CCC(CC)NC(=O)/C=C/c1ccccc1Cl` gave a z-score of -0.178.

Molecule `O=C(Nc1nnc(N2CCCCCC2)s1)c1cc(-c2ccc(Br)cc2)on1` had a z-score of -0.0797.

The molecule `Cc1ccc(-n2cc(-c3ccc([N+](=O)[O-])cc3)[nH]c2=S)c(C)c1` displayed a z-score of 2.99.

Consider `CCCOc1ccc(C2/C(=C(\O)c3c(C)[nH]c(C(=O)OC)c3C)C(=O)C(=O)N2CCN(C)C)cc1` (stereo unspecified), for which the z-score was 0.491.

In the case of `COc1ccc(C(=O)N2CCCc3ccccc32)cc1`, the z-score is -0.672.

`CCc1ccc(/C=C/C(=O)c2ccc(S(=O)(=O)N(C)C)cc2)cc1` yielded a z-score of -0.379.

In turn, `Cc1ccc(NC(=O)COC(=O)CNC(=O)c2cccc([N+](=O)[O-])c2)cc1S(=O)(=O)N1CCCCCC1` returned a z-score of 0.745.

As to `COCCNC(=O)Nc1ccc2nc(-c3cccs3)c(-c3cccs3)nc2c1`, the z-score is -0.235.

In the case of `CC(=O)Nc1cc2c(cc1NC(=O)Cn1nc(-c3ccccc3F)ccc1=O)OCCO2`, the z-score came out at -0.0689.

`CC(/C=C\c1cccnc1)=C/C(=O)O`: the z-score is -0.175 and 6.26 (active).

Regarding `CCC1CCCN1Cn1cnc2c([nH]c3ccc(OC)cc32)c1=O` (stereo unspecified), the z-score is 6.77 (active).

In turn, `CN(C)C(=O)COc1ccc2cc(-c3ccccc3)c(=O)oc2c1` had a z-score of 2.32.

In turn, `O=S(=O)(c1ccc(S(=O)(=O)N2CCCC2)cc1)N1CCCCCC1` came in with a z-score of 0.224.

Molecule `COC(=O)c1sc(NC(=O)/C=C/c2ccc(C)o2)nc1C` displayed a z-score of -0.15.

Consider `O=c1[nH]c(CS(=O)(=O)c2ccccc2)nc2ccccc12`, for which the z-score is 3.08 (active).

With `Cc1cccc(C)c1-n1c(SCC(=O)N2CC(=O)Nc3ccccc32)nc2ccccc2c1=O`, the z-score is -0.109.

For `CN1CCN(C(=O)c2ccc(CS(=O)(=O)c3c(Cl)cccc3Cl)o2)CC1`, the z-score is 0.504.

`C/C(=N\NC(=O)c1csc(C)c1C)c1ccco1` had a z-score of 0.816.

Molecule `COC(=O)c1ccccc1NC(=O)CN(c1ccccc1)S(=O)(=O)N(C)C` showed a z-score of -1.07.

`Cn1c(NC(=O)Cc2ccc(F)cc2)cc(=O)n(C)c1=O` returned a z-score of 2.79.

Regarding `Cc1ccc(C)c(N(CC(=O)NN=C2CCCCCCC2)S(C)(=O)=O)c1`, the z-score was -0.202.

Turning to `Fc1cccc2sc(Nc3nc4cc5c(cc4s3)OCCO5)nc12`, the z-score was determined as 2.25.

`COc1ccc(-n2cc(-c3ccccc3)[nH]c2=S)cc1`: the z-score is 11.4 (active).

With `Cc1cccc(C(=O)NNC(=O)c2ccc(-c3ccccc3)cc2)c1`, the z-score is 0.252.

As for `CS(=O)(=O)N(CC(=O)O)c1ccc2c(c1)OCO2`, the z-score is -2.86.

Turning to `O=C(N/N=C/c1ccncc1)c1cc(Br)ccc1OCc1ccccc1`, the z-score was 0.109.

Molecule `O=C1c2ccccc2C(Nc2ccc(S(=O)(=O)N3CCOCC3)cc2)N1c1ccccn1` (stereo unspecified) registered a z-score of -0.244.

`COc1ccc(CCNC(=O)c2sc3ccccc3c2Cl)cc1OC` gave a z-score of -0.565.

On to `O=C(NN=C1c2ccccc2-c2ccccc21)c1ccccc1Br`, for which the z-score is 5.82 (active).

Take `Nc1nc(SCC(=O)N2CCCC2)[nH]c(=O)c1NC(=O)c1ccco1`: the z-score was determined as 0.975.

In the case of `CN(C)CCNC(=O)C1CCCNC1=O` (stereo unspecified), the z-score was 0.0264.

With `O=C(c1cc2nc(-c3ccco3)cc(C(F)(F)F)n2n1)N1CCN(Cc2ccccc2)CC1`, the z-score is -0.1.

With `CCC(C)N(C)Cc1cccc(C2(O)CCN(S(=O)(=O)c3ccc(F)cc3)CC2)c1` (stereo unspecified), the z-score came to -0.276.

The molecule `CCOC(=O)C1CCCN(C(=O)c2cccs2)C1` (stereo unspecified) had a z-score of -0.161.

`CCOC(=O)c1c(C)[nH]c(C(=O)COC(=O)c2ccccc2NC(=O)c2ccco2)c1C` returned a z-score of -0.00749.

With `CCCOc1ccc(C(=O)NNC(=S)NC(=O)c2cc(-c3ccccc3)nc3ccccc23)cc1`, the z-score is 0.558.

For the molecule `COc1ccc(C)cc1NC1=C(Cl)C(=O)N(C2CCCCC2)C1=O`, the z-score was -0.0567.

Take `Cc1nn(CC(=O)Nc2cc(S(=O)(=O)N(C)C)ccc2Cl)c(C)c1[N+](=O)[O-]`: the z-score is 0.164.

`CCc1ccc(C(=O)NC(=S)Nc2ccc3c(c2)OCCO3)cc1` gave a z-score of 0.946.

On to `Cc1c(/C=N/NC(N)=O)c2ccccn2c1C(=O)c1ccc(F)cc1`, for which the z-score came to -0.327.

The molecule `CC(C)c1nc(N2CCOCC2)c(C#N)c2c1CCC2` had a z-score of 0.532.

On to `COc1ccccc1S(=O)(=O)Nc1cccc(-c2nnc3n2CCCCC3)c1`, for which the z-score is -0.163.

On to `CN1C2C=C3C(C#N)=C(N)C(C#N)(C#N)[C@@H](c4cccc(F)c4)[C@@H]3C1CC2` (stereo partly specified), for which the z-score was 1.32.

Molecule `Cc1cccc(CCNC(=O)C2CCC(CNc3c(N4CCCC4)c(=O)c3=O)CC2)c1` (stereo unspecified) showed a z-score of -0.262.

For the molecule `O=C(NC(=S)Nc1cccc(Cl)c1N1CCCCC1)c1cccs1`, the z-score amounted to 2.55.

`COc1ccc(N2C(=O)CC(Nc3ccc(C)cc3)C2=O)cc1` (stereo unspecified) yielded a z-score of -0.557.

`CCC(C)(C)C1CCC(=NNC(=O)c2ccoc2C)CC1` (stereo unspecified) yielded a z-score of -0.259.

`CCc1cc2c(SCC(=O)c3ccccc3)ncnc2s1` displayed a z-score of 0.275.

Regarding `COc1ccc(N/C(C)=C2/C(=O)C(=O)N(CCO)C2c2ccc([N+](=O)[O-])cc2)cc1` (stereo unspecified), the z-score is -0.701.

On to `Cn1c(N2CCOCC2)nc2c1c(=O)n(Cc1ccc(Cl)cc1)c(=O)n2C`, for which the z-score is -0.42.

(Values after PubChem BioAssay AID488969 (Vanderbilt High Throughput Screening Facility, 2010).)
